Here are results for 61 molecules from PubChem BioAssay AID463173 (ICCB-Longwood Screening Facility, Harvard Medical School, 2010).

The structures appear in SMILES notation. Out of some 52,000 compounds screened, about 4,300 (8.3%) were called active. For the sample, actives were picked, then their nearest neighbours and some compounds at random. Values without a mark were called inactive. Cut-off read from the data, not from the text of the source: active = survival mostly below about 52% (no sharp cut-off); inactive = mostly above about 56%.

The test relates to DeltatarO mutant. The experiment in a line: growth inhibition of S. aureus wild type versus tarO mutant, primary screen, teichoic acid synthesis inhibitors, RN4220, OD600 (AID 463173). As to conditions: OD600, 18 h, active compounds read low, concentration not given here.
Regarding `CCOc1ccc(CN(CCc2ccc3c(c2)OCO3)Cc2cc(OC)ccc2O)cc1`, the survival is 62%.
With `CC(C)c1ccc(OCC(=O)N2CCN(CCc3ccccn3)CC2)cc1`, the survival is 66%.
In the case of `CC(C)NCc1ccc2c(c1)OCO2`, the survival was 76%.
The figure for `CC1CN2CCC3=C(CCCC3)C2(C)C1` (stereo unspecified) is 77%; for `Cc1oc(-c2ccccc2Cl)nc1CN1C(=O)CN=C(c2ccccc2)c2cc(Cl)ccc21` it is 77%.
As for `CCOc1ccccc1NC(=O)c1cccn(Cc2ccccc2C)c1=O`, the survival was 70%.
The figure for `OC1(c2ccc(F)cc2)CC2CCC(C1)N2Cc1nnnn1C1CCCCC1` (stereo unspecified) is 97%.
The figure for `CN1CCN(C(=O)COc2cccc3ccccc23)CC1` is 98%; for `Cc1ccc(NC(=O)N(Cc2ccc3c(c2)OCO3)C2CCN(Cc3ccccc3)CC2)cc1F` it is 87%; for `Cc1cccc(Cn2cccc(C(=O)Nc3cc(C)on3)c2=O)c1` it is 73%.
For `CC(=O)NC1CC2CCC(C1)N2` (stereo unspecified), the survival is 98%.
Then `CN(C)c1ccc(NC(=O)c2sc3nc4c(cc3c2N)N2CCC4CC2)cc1`, with 146%; and `O=C(COc1cc(Cl)ccc1Cl)Nc1ccc(Cl)cc1C(=O)c1ccccc1`, with 69%; and `Cc1ccccc1-n1c(/C=C/c2ccc(N(C)C)cc2)nc2ccccc2c1=O`, with 8% (active).
As for `COc1ccc(Br)cc1C1SCC(=O)Nc2c1c(C)nn2-c1ccccc1C` (stereo unspecified), the survival is 43%.
For the molecule `N#Cc1cc2c(nc1SCC(=O)Nc1ccc(F)c(Cl)c1)C1CCN2CC1`, the survival was -2% (active).
Consider `CCN1CCN(C(=O)COc2ccc(S(=O)(=O)N(C)Cc3ccccc3)cc2)CC1`, for which the survival was 87%.
The figure for `CCCC12CN3CC(CCC)(CN(C1)C3c1ccccn1)C2=O` (stereo unspecified) is 84%; for `CCc1ccc(-n2nc(C)c3c2NC(=O)CSC3c2ccc(OC)cc2OC)cc1` (stereo unspecified) it is 60%; for `CCCC12CN3CC(C)(CN(C1)C3c1c(C)[nH]c(=O)[nH]c1=O)C2=O` (stereo unspecified) it is 81%.
Then `O=S1(=O)N(Cc2ccccc2Cl)CCCN1Cc1ccccc1Cl`, with 10% (active); and `O=S1(=O)CC2(N3CCOCC3)CCCCC21` (stereo unspecified), with 84%.
Then `CCOc1ccc2nc(NC(=O)c3cccn(Cc4ccccc4Cl)c3=O)sc2c1`, with 87%; and `O=C(COc1ccccc1)N1CCN(CC(O)COc2ccccc2)CC1` (stereo unspecified), with 68%.
With `Cc1ccc(OCC(=O)N2CCN(Cc3ccc(F)cc3)CC2)cc1`, the survival is 156%.
For `OC1CCNC2CCCCC12` (stereo unspecified), the survival was 94%.
In the case of `CN1CCc2cc3c(c4c2C1Cc1ccccc1-4)OCO3` (stereo unspecified), the survival was 12% (active).
Take `CCCOc1ccc(C2SCC(=O)Nc3c2c(C)nn3-c2cccc(C)c2)cc1OC` (stereo unspecified): the survival was 41% (active).
The figure for `COc1ccc(-n2c(/C=C\c3ccccc3F)nc3ccccc3c2=O)cc1OC` is 89%.
Consider `CCCC1=Nc2cc(C(=O)NCCCN(CC)CC)ccc2Sc2ccccc21`, for which the survival was 138%.
Then `Cc1ccc(-n2c(/C=C/c3cc(Br)cs3)nc3ccccc3c2=O)cc1C`, with 71%.
As to `O=S1(=O)N(Cc2ccccc2)CCCN1Cc1cccc(Cl)c1`, the survival is 71%.
The figure for `N#CSCC(=O)N1c2ccccc2CCc2ccccc21` is 3% (active); for `N#CC(C#N)=Cc1sc2ccccc2c1Cl` it is 93%.
Then `CCN(CC)c1ccc(C=C(C#N)C#N)cc1`, with 91%; and `Cc1ccc(-n2c(/C=C/c3ccc(Br)s3)nc3ccccc3c2=O)cc1`, with 85%; and `O=C(Nc1ccc2c(c1)OCCO2)c1cccn(Cc2cccc(F)c2)c1=O`, with 84%.
Then `Nc1c(C(=O)Nc2ccc(F)c(Cl)c2)sc2nc3c(cc12)N1CCC3CC1`, with 65%; and `Cc1ccc(Cn2cccc(C(=O)Nc3ccc4c(c3)OCCO4)c2=O)cc1`, with 83%.
For the molecule `CCC(C(=O)Nc1ccccc1F)N1C(=O)CN=C(c2ccccc2)c2ccccc21` (stereo unspecified), the survival was 84%.
In the case of `COc1cccc(C2SCC(=O)Nc3c2c(C)nn3-c2ccc(C)c(Cl)c2)c1OC` (stereo unspecified), the survival is 55%.
For the molecule `O=C(COc1ccc2ccccc2c1)N1CCN(Cc2ccncc2)CC1`, the survival is 67%.
Take `CCCSc1nc2ccccc2c(=O)n1-c1ccccc1OC`: the survival was -2% (active).
Then `COc1cc2[nH]c(=O)n(-c3ccc(C)cc3)c(=O)c2cc1OC`, with 94%; and `COc1ccccc1NC(=O)N(Cc1ccc2c(c1)OCO2)C1CCN(Cc2ccccc2)CC1`, with 88%; and `Cc1ccccc1-n1nc(C)c2c1NC(=O)CSC2c1ccc(N(C)C)cc1` (stereo unspecified), with 43% (active).
On to `Cc1cccc(-n2c(/C=C/c3c(C)[nH]c4ccccc34)nc3ccccc3c2=O)c1`, for which the survival was 120%.
Consider `COc1cccc(-n2c(/C=C/c3ccccc3O)nc3ccccc3c2=O)c1`, for which the survival was 4% (active).
The figure for `Cc1ccccc1-c1nc(CN2C(=O)CN=C(c3ccccc3)c3ccccc32)c(C)o1` is -1% (active).
The figure for `Cc1oc(-c2ccc(Cl)cc2)nc1CN1C(=O)CN=C(c2ccccc2)c2ccccc21` is 49%.
With `Cc1ccc(C(C)(C)C)c(OCC(=O)Nc2ccc(Cl)cc2C(=O)c2ccccc2)c1`, the survival was 66%.
As to `CC(=O)OC1(c2ccccc2)CCN(C)C2CCCCC21` (stereo unspecified), the survival is 91%.
The figure for `CSc1ccc(CN2CCN(C(=O)COc3cccc(C)c3)CC2)cc1` is 84%; for `CCc1ccc(-n2nc(C)c3c2NC(=O)CSC3c2ccccc2C)cc1` (stereo unspecified) it is 57%.
Then `CCOc1ccc2nc(NC(=O)c3cccn(Cc4ccccc4)c3=O)sc2c1`, with 94%.
With `Cc1cc(C=C(C#N)C#N)c(C)n1C1CCCC1`, the survival was 64%.
In the case of `CC1CC(=O)C2CCCCC2N1` (stereo unspecified), the survival was 84%.
On to `O=C1CC(c2cccnc2)Nc2ccc3ccccc3c21` (stereo unspecified), for which the survival is 86%.
Regarding `CC(=O)N(C1=NCCCS1)c1ccc(C)cc1`, the survival is 99%.
For the molecule `Cc1ccc(NC(=O)N(Cc2ccc3c(c2)OCO3)C2CCN(Cc3ccccc3)CC2)cc1C`, the survival was 17% (active).
Then `CCC(C)N1CCN(Cc2cc(OC)c(OC)cc2OC)CC1` (stereo unspecified), with 108%.
